Experimental findings from PubChem BioAssay AID720540 (National Center for Advancing Translational Sciences (NCATS), 2013) are described below.

In all, about 1,300 compounds went through this assay and about 460 (35%) were called active. Another 39% or so got no clear call; they are omitted. Calls follow the shape of the dose curve; as a rule, active = well fitted inhibition curve with a large enough effect; inconclusive = small, poorly fitted or top-dose-only effect; inactive = flat fitted curve, though single readings scatter. This is one part of the list. A structure can be active in one record and inactive in another.

Protein phosphatase EYA2 (Homo sapiens), sequence (O00167 whole entry, looked up): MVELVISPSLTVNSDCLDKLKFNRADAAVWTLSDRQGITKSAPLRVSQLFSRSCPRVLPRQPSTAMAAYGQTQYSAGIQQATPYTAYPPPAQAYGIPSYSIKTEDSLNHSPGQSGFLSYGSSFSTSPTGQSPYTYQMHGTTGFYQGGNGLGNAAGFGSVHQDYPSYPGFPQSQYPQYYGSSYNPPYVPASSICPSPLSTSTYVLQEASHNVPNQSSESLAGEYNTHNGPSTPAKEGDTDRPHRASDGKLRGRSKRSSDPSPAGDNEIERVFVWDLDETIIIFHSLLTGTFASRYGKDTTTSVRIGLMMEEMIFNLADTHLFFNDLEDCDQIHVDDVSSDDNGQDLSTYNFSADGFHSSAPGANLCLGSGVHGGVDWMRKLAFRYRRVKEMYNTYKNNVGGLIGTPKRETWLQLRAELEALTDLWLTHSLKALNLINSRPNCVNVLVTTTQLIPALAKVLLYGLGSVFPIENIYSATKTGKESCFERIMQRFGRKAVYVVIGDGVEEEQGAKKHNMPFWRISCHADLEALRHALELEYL

The target of this assay is Protein phosphatase EYA2 (Homo sapiens) (UniProt O00167). The experiment in a line: qHTS for Inhibitors of the Phosphatase Activity of Eya2: Confirmatory Assay for Cherry-picked Compounds. Also: nearly all actives have a fitted effect of over 65% in size.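 As to activity change, negative = inhibition: 0% = DMSO wells and -100% = EGTA control giving full inhibition.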 To be noted: purified EYA2 phosphatase activity, qHTS confirmation; series mostly up to 46.1 µM; activity change, negative = inhibition: at the top concentration. The text has this:
The Eya protein family is an essential co-activator of the Six1 transcription factor. Six1 is a developmental gene that is abnormally re-expressed in a large percentage of breast cancers. This over-expression plays a causal role in the initiation and metastatic development of breast cancers. The Eya family of protein is also found to contain a unique HAD phosphatase domain with protein tyrosine phosphatase activity which can potentially play a role in Six1-mediated breast tumorigenesis. Recently, Eya2 is found to dephosphorylate the histone variant H2AX and direct cells towards DNA repair instead of apoptosis in the event of DNA damage.
A 1536 well format, fluorescence based qHTS assay was developed and used to target the phosphatase activity of Eya2 (AID 488837). Inhibitors found against Eya2 could serve as potential therapeutic tools to inhibit Six1-mediated breast tumorigenesis and to increase the efficiency of radiation and certain chemo therapy. This assay assessed the activity of the primary screen cherry-picked compounds against Eya2. Inhibition is the desired outcome for this assay.
NIH Chemical Genomics Center [NCGC]
NIH Molecular Libraries Probe Centers Network [MLPCN]
Assay Submitter (PI): Rui Zhao, University of Colorado Denver
Eya2 enzyme and 3-O-methyl-fluorescein phosphate (OMFP) substrate working solutions were reconstituted in the buffer reagent consist of 50 mM HEPES pH 7.5, 50 mM NaCl, […], 0.05% BSA and 1 mM DTT. One and a half microliter of 0.2 uM Eya2 working solution was dispensed in a 1536 well Greiner plate (black, medium bind). Twenty-three nanoliter of test compounds and control compound EGTA was transferred to the assay plate using the Kalypsys robotic system equipped with a 1536 pin head. The plate was incubated at room temperature for 10 minutes. One and a half microliter of the 50 uM the OMFP substrate was then dispensed to the assay plate and incubated at room temperature for additional 10 min. The fluorescence signal was read using the PerkinElmer ViewLux plate reader using a 485 nm excitation and 525 nm emission filters. The data was normalized to the positive control for maximum inhibition and DMSO treated wells as negative control.
For the compound `N[C@@H](Cc1cc(I)c(O)c(I)c1)C(=O)O`, the Potency was 9.53 µM (active).
Turning to `CCOC(=O)CCCc1cc[c]([Sb](=[O])([OH])[OH])cc1`, the Potency is 2.13 µM (active).
On the same count and under the same terms, the value for `Cc1ccc(N2C(=O)NC(=O)/C(=C/c3ccc(OC(=O)c4cccs4)cc3)C2=O)cc1` was 12 µM (active); that for `CNc1ccc2nc3ccccc3[n+](C)c2c1` was 16.9 µM (active).
Turning to `C[C@H]1CCC[C@H](O)CCCCCc2cc(O)cc(O)c2C(=O)O1`, the “activity change, negative = inhibition” value is -21.4% (inactive).
For `COC(=O)C1=C(c2cccc(OCc3ccccc3)c2)C[C@@H]2CC[C@H]1N2C(=O)NCCCc1ccccc1`, the “activity change, negative = inhibition” value was -16.1% (inactive).
As for `COC1C(O)C(C)OC(OC2C(Oc3cccc4c(O)c5c(=O)oc6ccc(C)c7c(=O)oc(c34)c5c67)OC(C)C(O)C2O)C1O` (stereo not given), the “activity change, negative = inhibition” value was -10.3% (inactive).
As for `O=C(Cc1ccccc1)c1ccccn1`, the Potency is 10.7 µM (active).
Still for that read-out and setting: the value for `C=C1C(=O)O[C@@H]2C[C@@H](C)[C@@H]3C=CC(=O)[C@@]3(C)[C@@H](OC(=O)CC(=O)O[C@H]3[C@@H]4C(=C)C(=O)O[C@@H]4C[C@@H](C)[C@@H]4C=CC(=O)[C@]43C)[C@H]12` was 10.7 µM (active); that for `Cc1c(N=Nc2c(O)[nH]c(=O)[nH]c2=O)c(=O)n(-c2ccccc2)n1C` was 2.13 µM (active).
Regarding `O=[N+]([O-])c1cc(C(F)(F)F)c(Cl)c([N+](=O)[O-])c1Nc1ncc(C(F)(F)F)cc1Cl`, the Potency was 21.3 µM (active).
For the compound `O=C(O)CCCOc1ccc(Cl)cc1Cl`, the “activity change, negative = inhibition” value was -4.59% (inactive).
On the same count and under the same terms, with `CCOC(=O)c1cc2c(cn1)[C@@H](CCO)NC2` the figure was -11.5% (inactive).
`O=C(O)c1cc[c]([Sb](=[O])([OH])[OH])cc1[N+](=O)[O-]`: the Potency was 2.69 µM (active).
In the case of `CC(N)[C@H](O)c1ccc(O)c(O)c1` (stereo not given in full), the “activity change, negative = inhibition” value is -20.7% (inactive).
For the compound `Cc1nc2ccccc2c(=O)n1-c1ccc(Cl)cc1[N+](=O)[O-]`, the “activity change, negative = inhibition” value was -9.84% (inactive).
With `CN(C)c1ccc(N=Nc2ccccc2)cc1`, the Potency was 5.36 µM (active).
With `CN(C)S(=O)(=O)c1ccc(C(=O)NNc2nc(-c3ccccc3)c3cc(Br)ccc3n2)cc1`, the Potency was 8.49 µM (active).
Still for that read-out and setting: with `O=C1NC(=O)N(c2ccc(Cl)cc2)C(=O)/C1=C\c1ccc(Sc2nc3ccccc3[nH]2)o1` the figure was 13.5 µM (active); with `COc1ccc(-c2cc(=NCCC(=O)O)c3cc(C)ccc3o2)cc1`, 16.9 µM (active).
Same read-out and setting: with `CN(C)c1ccc(C=C2C=CC=C2)cc1` the figure was 19 µM (active) and inactive; with `NC(Cc1cc(O)c(O)cc1O)C(=O)O` (stereo not given), 2.39 µM (active).
Still for that read-out and setting: the value for `COc1ccccc1N1CCN(CCc2c[nH]c3cc4c(cc23)OCO4)CC1` was 19 µM (active).
Take `COC(=O)C1=C(c2ccc(F)cc2OCc2ccccc2)C[C@@H]2CC[C@H]1N2C(=O)NCc1ccc(N(C)C)cc1`: the Potency was 8.49 µM (active).
On the same count and under the same terms, with `O=C1NC(=S)N(c2ccccc2)C(=O)/C1=C/c1ccco1` the figure was 6.75 µM (active).
